# Rows were chosen to be rich in hits. Some 6% of all compounds tested hit in one or more screens of this group.
# DRD3 antagonist: qHTS of D3 Dopamine Receptor Antagonist: qHTS; max response, negative = inhibition, %; AID 652054, 2013; 2.5% of 360,000 active; D3R cells, DiscoveRx beta-arrestin luminescence, antagonist mode; stronger effect = lower value; in the data active = max response below about -50%; inconclusive = no clear call, values can overlap the other calls; also: % is scaled to controls: 0 for no effect and ±100 for the full control effect
#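 Cells expressing the human receptor were seeded at 1500 cells/well, incubated overnight at 37 degrees C in 5% CO2, then exposed to library compounds with dopamine controls for 90 minutes at 37 degrees C before luminescent detection.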
# BCR signal inh: qHTS Assay to Find Inhibitors of Chronic Active B-Cell Receptor Signaling; ABC-DLBCL IkBa-CBG/CBR reporter, luminescence ratio, 4 h; Potency, µM (titrated, usually from 46.1 µM), for the others: at the highest dose activity change, negative = inhibition, usual class: inhibitors; 0.05% of 340,000 active; active = well fitted inhibition curve with a large enough effect in the signal ratio, with a control signal flat, not every such curve was filed as active; inconclusive = small, poorly fitted or top-dose-only effect, or effect the other way, or a change in a side signal; the % refers to the signal ratio;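 also: potency is read from the fitted curve at half-maximal effect; plate controls were basal doxycycline-induced cells for no effect and cells given 10 µM MG132 for full effect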
#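 Concentration-response series (up to 46 uM) were applied to TMD8 dual-reporter cells for 4 h at 37C with doxycycline. Green/red ratio, after filter-overlap correction, defined %Activity; red signal alone was normalised to basal cells and zero luminescence.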
# D3 ag: qHTS of D3 Dopamine Receptor Agonist: qHTS; D(3) dopamine receptor (Homo sapiens), P35462; D3R DiscoveRx beta-arrestin cells, luminescence, 90 min; max activation, %; 0.58% of 410,000 active; in the data active = max activation above about 30%; also: 0% is about no effect
#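 Agonist-mode cell screen: cells plated at 1500/well and incubated overnight at 37 °C, then exposed to library compounds for 90 min at 37 °C. Detection reagent was added for 30–60 min at room temperature, and luminescence was read.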
# D1 ag: Allosteric Agonists of the Human D1 Dopamine Receptor: qHTS | activation, % at 2 µM | 1% of 360,000 active | AID 504660, 2011 | HEK293 T-REx D1 cells, calcium flux, agonist mode; in the data active = activation above about 30%; also: 0% is about no effect
# Target sequence (P21728 whole entry, looked up): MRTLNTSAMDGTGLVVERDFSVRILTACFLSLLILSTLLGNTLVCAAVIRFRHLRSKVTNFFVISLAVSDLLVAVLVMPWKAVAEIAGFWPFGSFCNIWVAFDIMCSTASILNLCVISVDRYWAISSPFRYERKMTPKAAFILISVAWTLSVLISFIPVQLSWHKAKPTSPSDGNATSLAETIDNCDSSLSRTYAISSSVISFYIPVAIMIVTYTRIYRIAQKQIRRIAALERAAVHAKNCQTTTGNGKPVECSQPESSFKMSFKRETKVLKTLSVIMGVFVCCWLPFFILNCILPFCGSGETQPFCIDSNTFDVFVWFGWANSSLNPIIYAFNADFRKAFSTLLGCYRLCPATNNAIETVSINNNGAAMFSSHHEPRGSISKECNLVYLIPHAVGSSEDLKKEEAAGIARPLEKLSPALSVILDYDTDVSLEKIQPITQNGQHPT
#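 Tetracycline-induced HEK293 TREx D1 cells, force-coupled to calcium signalling, were dye-loaded with a no-wash calcium kit. Compound was pin-added after a 10 s baseline. Fluorescence was read kinetically at 1 cycle/s for 180 s, with calcium rises flagged as agonism.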
# D1 potentiator: Potentiators of Human D1 Dopamine Receptor: qHTS. D(1A) dopamine receptor (Homo sapiens), P21728. HEK293 TREx D1 cells, calcium flux, dopamine EC20 potentiation. potentiation, % at 10 µM. 0.036% of 360,000 active. AID 504651, 2011; in the data active = potentiation above about 30%; also: 0% is about no effect
# D1 antag: Antagonist of Human D 1 Dopamine Receptor: qHTS; D(1A) dopamine receptor (Homo sapiens), P21728; HEK293 TREx D1 cells, calcium flux, dopamine EC80; stronger effect = lower value; activity change, negative = inhibition, % at 10 µM; 3.2% of 360,000 active; in the data active = activity change below about -30%; also: % is scaled to controls: 0 for no effect and ±100 for the full control effect
#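 Kinetic fluorescence of a calcium dye serves as the read-out. D1-expressing Hek293 Trex cells, induced overnight at 30 C, are exposed to compound for 180 s before an EC80 dopamine addition, then read 180 s further.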
# The depositor's hits bear a star; ? = inconclusive; · = not tested or not shown; ! = a repeat was not active.
SMILES,DRD3 antagonist,BCR signal inh,D3 ag,D1 ag,D1 potentiator,D1 antag
Cc1c(-c2nc3ccccc3[nH]2)cnn1C,11,6%,-4,1,-2,-30*
COC(=O)c1ccc(NC(=O)C(=O)NCCc2csc3nc(-c4ccccc4F)nn23)cc1,·,·,1,2,1,-4
O=C(Cn1ncn2c(cc3ccccc32)c1=O)NCc1ccc(F)cc1,·,·,17,0,2,-9
COc1cc([N+](=O)[O-])cc2sc(NC(C)=O)nc12,-16,?,-3,2,-1,-2
Cc1ccc(Sc2c(C)nn(C(=O)COc3ccccc3)c2C)cc1,·,·,-7,21,-3,-10
Cn1cccc1-c1cc(C(=O)N/N=C/c2ccc(F)cc2)[nH]n1,-82*,?,-25,0,1,0
O=C(O)/C=C/c1cc(F)c(S(=O)(=O)N2CCN(S(=O)(=O)c3ccc4c(c3)OCCO4)CC2)cc1F,·,·,·,-1,-8,-1
CCCCNC(=O)COC(=O)c1cc(Br)ccc1Cl,14,-12%,5,1,-12,-31*
COc1ccc(C(CNC(=O)c2oc3ccccc3c2C)N2CCCCC2)cc1 (centres undefined),·,·,-24,0,-3,14
CC(=O)N(c1ccc(Cl)cc1)c1c[nH]c2ccccc12,-67*,2%,-25,5,13,-18
CNC(=O)COC(=O)CCC(=O)c1ccc(Cl)cc1,2,-5%,17,2,-3,7
Cc1ccc(S(=O)(=O)Nc2cccnc2)cc1C,16,1%,9,1,-10,-2
COc1ccc(S(=O)(=O)N2CCOCC2)cc1NC(=O)COc1cccnc1[N+](=O)[O-],-63*,?,-7,1,2,-30
O=C(NNC(=O)c1ccc(NC(=O)c2ccccc2)cc1)c1ccccc1,-3,5%,2,59*,-5,8
CCC(CNc1cc(OC)cc2cccnc12)NC1CCCCC1 (centres undefined),-57*,?,-16,4,0,-21
CCOc1cccc(C(=O)Nc2cccc(-c3nnc(-c4ccc(C)cc4)o3)c2)c1,-25,-4%,6,-3,0,21
CN(C)CCCNC(=O)c1cccc(-c2cnc3cccnn23)c1,5,·,5,·,·,·
Cc1cc(/C=C(/C#N)c2nc3ccccc3[nH]2)c(C)n1-c1cc(C(=O)O)cc(C(=O)O)c1,-25,1%,2,22,1,-5
CC(=O)Nc1ccc(S(=O)(=O)Nc2ccc3c(c2)OCCO3)cc1Cl,5,-5%,25,13,-11,-31*
C=C(Br)CN1[C@@H](Cc2ccccc2)[C@H](O)[C@@]23C=C[C@@H](C[C@@H]2S1(=O)=O)O3,27,-1%,8,·,·,·
Cc1cccc(NC(=O)c2cccc(OC(=S)N3CCOCC3)c2)c1C,-11,-6%,-4,2,-4,-32*
CS(=O)(=O)c1ncc(Cl)c(C(=O)N2CCN(c3cccc(Cl)c3)CC2)n1,·,·,-28,14,1,-50*
CCOC(=O)C1(C)/C(=N/Nc2ccccc2)C(=O)C(=O)N1c1ccccc1 (centres undefined),-58*,11%,-10,0,-2,-2
Nc1cc(S(=O)(=O)Nc2cc(Cl)ccc2Cl)ccc1N1CCCC1,-11,13%,2,4,-10,-33*
CC(=O)c1ccc(N2CCN(C(=O)C3CCN(S(=O)(=O)c4ccc(Br)s4)CC3)CC2)cc1,·,·,6,16,-2,-15
SMILES,DRD3 antagonist,BCR signal inh,D3 ag,D1 ag,D1 potentiator,D1 antag
Cc1ccc(S(=O)(=O)NCCCN2CCOCC2)cc1C,-67*,0%,-1,1,-6,1
CCOC(=O)c1ccc(N2C(=O)C=CC2=O)cc1,-82*,?,4,-2,1,0
O=C(CC(c1cccs1)N1Cc2ccccc2C1=O)Nc1ccc(F)cc1 (centres undefined),·,·,-14,0,1,14
Cc1csc(C)[n+]1CC(=O)c1ccccc1,9,1%,-2,1,14,9
CC(Cc1cccs1)NC(=S)Nc1ccc(Cl)cc1 (centres undefined),-7,14%,-1,22,-9,-60*
Cc1ccc(CN=c2c([N+](=O)[O-])nn(-c3cccc(C)c3)n2O)cc1,6,?,-13,-1,-2,-47*
CC(C)C[C@@H](CNCC(=O)[C@H](CC(C)C)NC(=O)c1[nH]cnc1C(=O)N[C@H](CN)CC(C)C)NC(=O)c1nc[nH]c1C(=O)N[C@@H](CC(=O)O)C(=O)O,0,·,-23,·,·,·
O=c1cc(CN2CCN(c3ccccn3)CC2)nc2sccn12,-9,3%,1,1,14,0
O=C1CN(C(=O)COc2ccccc2)C(c2ccc(F)cc2)c2cc(Br)ccc2N1 (centres undefined),·,·,2,1,3,8
O=C(NCCN1CCN(c2ccccc2)CC1)C1(S(=O)(=O)c2ccc(Cl)cc2)CC1,-53*,6%,-1,2,-4,2
COc1ccc(-c2nc(SCC(=O)NCc3nc4ccccc4n3C)n3[nH]c(=O)cc3n2)cc1,·,·,18,1,0,-8
O=C(Oc1cccc(Nc2ncnc3ccccc23)c1)c1ccccc1Cl,-24,?,40*,9,-2,-19
Cc1ccc(S(=O)(=O)Nc2cc(=O)[nH]c(SCc3ccccc3Cl)n2)cc1,-16,1%,-1,12,-8,-32*
O=C(Nc1ccc(F)cc1F)c1c(C(F)(F)F)ccnc1Oc1cccc(C(F)(F)F)c1,-58*,5%,0,11,-5,-5
Cc1ccc(CN2C(=O)C(Cc3ccccc3)Nc3ncnc(N4CCCCC4)c32)cc1 (centres undefined),-84*!,-6%,-22,2,-5,-7
COc1ccc(C)cc1NC(=O)Nc1cccc(OCc2cc(=O)n3ccc(C)cc3n2)c1,·,·,-4,2,0,-7
O=C(Nc1nc2ccc(F)cc2s1)c1ccccn1,-73*,?,-25,5,-4,10
Cc1c(Cl)cccc1Nc1sc(C(=O)c2ccccc2)c(N)c1S(=O)(=O)c1ccccc1,·,·,7,12,-1,9
O=C(C[C@H]1CC[C@@H]2[C@H](COC[C@@H](O)CN2Cc2ccc(Cl)cc2)O1)NCCc1ccccc1,-14,·,-2,·,·,·

# Assay outcomes (PubChem BioAssay)
